Among the data in PubChem BioAssay AID602350 (Broad Institute, 2012) are outcome values, retold here.

The test addresses Protein disulfide-isomerase (Homo sapiens) (UniProt P07237). In words: PDI inhibitors, insulin aggregation turbidity, dose response, biochemical, absorbance, cherry-picked samples (AID 602350). The settings on record: recombinant PDI insulin aggregation, absorbance 650 nm, 90 min; series mostly up to 19.5 µM.

SMILES strings stand for the structures. Entries with a potency or affinity are not part of this list. Calls of active or inactive are those of the source.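 How the source made its calls: active means absorbance falls by 30% or more versus neutral controls, with a potency fitted within twice the top valid dose; inconclusive means no clear call, values can overlap the other calls; inactive means change opposite to expected direction, plus the rest.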

Sequence of Protein disulfide-isomerase (Homo sapiens) (P07237 whole entry, looked up): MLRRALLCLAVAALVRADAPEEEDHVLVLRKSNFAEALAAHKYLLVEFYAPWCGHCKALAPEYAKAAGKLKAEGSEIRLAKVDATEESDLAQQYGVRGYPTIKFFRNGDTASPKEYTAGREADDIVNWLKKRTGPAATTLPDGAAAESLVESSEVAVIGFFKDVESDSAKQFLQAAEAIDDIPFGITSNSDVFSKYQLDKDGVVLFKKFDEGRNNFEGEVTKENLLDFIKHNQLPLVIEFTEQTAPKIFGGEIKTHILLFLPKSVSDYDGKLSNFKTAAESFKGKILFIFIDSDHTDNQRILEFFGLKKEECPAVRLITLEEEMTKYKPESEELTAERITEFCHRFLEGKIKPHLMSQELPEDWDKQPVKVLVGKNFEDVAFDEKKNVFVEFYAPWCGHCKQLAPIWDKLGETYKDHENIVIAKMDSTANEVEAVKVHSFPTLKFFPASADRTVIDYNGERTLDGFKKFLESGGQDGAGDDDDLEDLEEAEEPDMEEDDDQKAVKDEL

Regarding `COc1ccc(S(=O)(=O)NCC(c2ccc(F)cc2)N2CCOCC2)cc1Br` (configuration not stated), the result was inactive. Under `CCOC(=O)C1=C(c2ccccc2)N=c2s/c(=C\c3cccc(O)c3)c(=O)n2C1c1cccs1` (configuration not stated) stands “inactive”; under `Cc1ccc(CN(c2ccc(C(=O)NCc3ccccn3)cc2)S(C)(=O)=O)cc1`, “inactive”; under `Cc1cccc(C(=O)OCC(=O)N2CCCCCC2)c1O`, “inactive”. Under `COc1ccccc1NS(=O)(=O)c1cccc(C(=O)NCC2(N3CCCCC3)CCCCC2)c1` stands “inactive”; under `COc1ccc(CNC(=O)c2ccc(CS(=O)Cc3cccc(Cl)c3)o2)cc1` (configuration not stated), “inactive”; under `O=C1CCC(=O)N1CCc1c[nH]c2ccccc12`, “inactive”. Take `O=C(COC(=O)c1ccccc1NC(=O)c1ccco1)NCCC1=CCCCC1`: the result was inactive. Consider `O=C(Nc1ccccc1)c1cc(C2CCCCN2C(=O)c2ccccc2)on1` (configuration not stated), for which the result was inactive. Under `CCCn1nnnc1NC(=O)c1cccs1` stands “inactive”; under `C=CCn1c(C(CCCC)CC(O)COCC(C)C)n[nH]c1=S` (configuration not stated), “inactive”; under `CSc1cccc(NC(=O)CN(C)S(=O)(=O)c2ccc(F)cc2)c1`, “inactive”. The value for `CC(O)(c1cccnc1)c1nc(-c2cc(F)cc(F)c2)cs1` (configuration not stated) was “inactive”. The value for `COc1ccc(C(=O)c2c(C)c3cc(C)ccc3n2CC(O)CN2CCOCC2)cc1` (configuration not stated) was “inactive”; that for `OCCC1CN(Cc2cccn2-c2ccccn2)CCN1C1CCCCC1` (configuration not stated) was “inactive”; that for `NC(Cc1ccc(C(F)(F)F)cc1)c1csc(Nc2ccc(C(=O)NCCCO)cn2)n1` (configuration not stated) was “inactive”. For `CC(=O)NC(Cc1c[nH]c2ccccc12)C(=O)OCC(=O)N1CCN(S(=O)(=O)c2ccc(Cl)cc2)CC1` (configuration not stated), the outcome was inactive.
